Among the data in PubChem BioAssay (NCI) are growth values, retold here.

Values joined by “and” are separate entries in the source; they are usually repeats but may differ in a detail not shown here. Equal values may be shown once. About 83,000 compounds went through this panel and 20% of them were active in at least one assay; those are over-represented in the sample as a whole.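 Cells were grown in 96-well plates and exposed to the test compound at a single concentration for 48 hours; results are reported as percent growth, with values below 10 considered active.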 Values without a mark were called inactive. Active and inactive are the calls of the source.

Test systems include NCI-H23 lung; NCI-H226 lung; HOP-62 NSCLC; HOP-92 NSCLC; A549/ATCC NSCLC; 786-0 renal; COLO 205 colon; DU-145 prostate; K-562 leukemia; MALME-3M melanoma; MDA-MB-231 breast; RXF 393 renal; SF-268 CNS; SF-295 CNS; SF-539 CNS; M14 melanoma.
Assay in all cases: NCI-60 one-dose screen, 48 h (100 = growth as untreated, 0 = no growth, -100 = all killed)
The test system of another experiment is NCI-H322M lung. As to conditions: 10 µM unless noted.
In another experiment the test system is NCI-H460 lung. As to conditions: 10 µM unless noted.
For another experiment, the system named is NCI-H522 lung. The note with it: 10 µM unless noted.
For another experiment, the system named is UACC-257 melanoma. The note with it: 10 µM unless noted.

Take `COC(=O)CCOc1ccccc1`: the growth is 85.4% in the experiment on NCI-H23 lung (10 µM unless noted); 105% in the experiment with NCI-H226 lung (10 µM unless noted); 103% in the experiment with NCI-H322M lung; 101% in the experiment on HOP-62 NSCLC (10 µM unless noted); 101% with NCI-H460 lung; 86.2% in the experiment on HOP-92 NSCLC (10 µM unless noted). Further, the growth in the experiment on NCI-H522 lung is 87.9%; with A549/ATCC NSCLC (10 µM unless noted) it was 85%; with 786-0 renal (10 µM unless noted), 95.3%; in the experiment on COLO 205 colon (10 µM unless noted) it was 118%; in the experiment with DU-145 prostate (10 µM unless noted) it was 110%; in the experiment on K-562 leukemia (10 µM unless noted), 71.7%. The growth in the experiment with MALME-3M melanoma (10 µM unless noted) was 91.8%; with MDA-MB-231 breast (10 µM unless noted), 110%; in the experiment with RXF 393 renal (10 µM unless noted), 89%; with SF-268 CNS (10 µM unless noted) it was 108%; with SF-295 CNS (10 µM unless noted) it was 130%; with SF-539 CNS (10 µM unless noted), 101%. Moreover, the growth in the experiment on UACC-257 melanoma was 82.8%; with M14 melanoma (10 µM unless noted), 106%.
On to `CS/C(=C\c1ccc(C(=O)c2ccc(C)cc2)n1C)S(C)=O` (centres undefined), for which the growth with NCI-H23 lung (10 µM) is 109%; with NCI-H23 lung (100 µM), 66.2%; in the experiment with NCI-H226 lung (10 µM), 81.3%; in the experiment on NCI-H226 lung (100 µM), 72.3%; with HOP-62 NSCLC (10 µM), 96.8%; in the experiment on HOP-62 NSCLC (100 µM), 76.9%. In addition, the growth with HOP-92 NSCLC (10 µM) was 71.7%; in the experiment on HOP-92 NSCLC (100 µM) it was 64.6%; with NCI-H522 lung, 6.15% [100 µM] (active); in the experiment on A549/ATCC NSCLC (10 µM) it was 85.1%; in the experiment with A549/ATCC NSCLC (100 µM), 65.7%; in the experiment with 786-0 renal (10 µM) it was 99.4%. Also, the growth with 786-0 renal (100 µM) was 74.1%; with COLO 205 colon (10 µM), 126%; in the experiment with COLO 205 colon (100 µM) it was 93.5%; in the experiment on DU-145 prostate (10 µM) it was 110%; in the experiment on DU-145 prostate (100 µM) it was 88.1%; in the experiment with K-562 leukemia (10 µM), 44.4%. Also, the growth was 26.3% in the experiment on K-562 leukemia (100 µM); 95% with MALME-3M melanoma (10 µM); 69.3% in the experiment with MALME-3M melanoma (100 µM); 89.6% in the experiment with MDA-MB-231 breast (10 µM); 85.6% with MDA-MB-231 breast (100 µM); 101% in the experiment on RXF 393 renal (10 µM). For the same compound, the growth in the experiment with RXF 393 renal (100 µM) is 73.2%; in the experiment on SF-268 CNS (10 µM), 112%; with SF-268 CNS (100 µM), 93.2%; in the experiment with SF-295 CNS (10 µM), 60.7%; in the experiment on SF-295 CNS (100 µM), 62.2%; with SF-539 CNS (10 µM), 91.3%. In addition, the growth in the experiment on SF-539 CNS (100 µM) was 80.4%; in the experiment with UACC-257 melanoma, 64.6% [100 µM]; in the experiment on M14 melanoma (10 µM), 103%; in the experiment with M14 melanoma (100 µM), 69%.
In the case of `O=C(O)Cc1cc(=O)[nH]n(-c2ccccc2)c1=O`, the growth in the experiment with NCI-H23 lung (10 µM unless noted) is 108%; with NCI-H226 lung (10 µM unless noted), 98.1%; with NCI-H322M lung, 109%; with HOP-62 NSCLC (10 µM unless noted), 106%; in the experiment on NCI-H460 lung it was 109%; in the experiment on HOP-92 NSCLC (10 µM unless noted) it was 98%. Also, the growth is 95.4% in the experiment with NCI-H522 lung; 95.6% in the experiment with A549/ATCC NSCLC (10 µM unless noted); 108% in the experiment with 786-0 renal (10 µM unless noted); 110% with COLO 205 colon (10 µM unless noted); 115% with DU-145 prostate (10 µM unless noted); 100% with K-562 leukemia (10 µM unless noted). Also, the growth in the experiment on MALME-3M melanoma (10 µM unless noted) was 113%; with MDA-MB-231 breast (10 µM unless noted), 101%; with RXF 393 renal (10 µM unless noted) it was 109%; in the experiment on SF-268 CNS (10 µM unless noted) it was 96.8%; in the experiment with SF-295 CNS (10 µM unless noted), 97.4%; in the experiment on SF-539 CNS (10 µM unless noted), 99.1%. Besides, the growth with UACC-257 melanoma is 98.2%; in the experiment on M14 melanoma (10 µM unless noted) it was 106%.
On to `COc1cc2oc3cc(=O)cc4oc(-c5ccccc5)cc(c2c2c1CCC(c1ccccc1)O2)c43` (centres undefined), for which the growth in the experiment with NCI-H23 lung (10 µM unless noted) was 87.8%; with NCI-H226 lung (10 µM unless noted) it was 64.4%; in the experiment with NCI-H322M lung, 101%; in the experiment with HOP-62 NSCLC (10 µM unless noted) it was 91%; with NCI-H460 lung, 76.2%; in the experiment on HOP-92 NSCLC (10 µM unless noted), 81.1%. Further, the growth is 86.6% with NCI-H522 lung; 96.2% in the experiment with A549/ATCC NSCLC (10 µM unless noted); 110% in the experiment with 786-0 renal (10 µM unless noted); 98.5% in the experiment on COLO 205 colon (10 µM unless noted); 79.7% in the experiment with DU-145 prostate (10 µM unless noted); 42.1% with K-562 leukemia (10 µM unless noted). The growth was 117% in the experiment on MALME-3M melanoma (10 µM unless noted); 75.8% in the experiment on MDA-MB-231 breast (10 µM unless noted); 78.6% in the experiment on RXF 393 renal (10 µM unless noted); 85.1% in the experiment with SF-268 CNS (10 µM unless noted); 70.5% in the experiment on SF-295 CNS (10 µM unless noted); 78.7% in the experiment on SF-539 CNS (10 µM unless noted). Further, the growth with UACC-257 melanoma was 99.9%; with M14 melanoma (10 µM unless noted), 88.2%.
With `O=C(Nc1ccccc1)OCC(CN1CCCCC1)OC(=O)Nc1ccccc1` (centres undefined), the growth in the experiment with NCI-H23 lung (10 µM unless noted) was 78.4% and 103%; in the experiment with NCI-H226 lung (10 µM unless noted), 96.6% and 89.9%; in the experiment with NCI-H322M lung, 81% and 92.2%; in the experiment on HOP-62 NSCLC (10 µM unless noted) it was 83.6% and 110%; in the experiment on NCI-H460 lung, 106% and 105%; in the experiment with HOP-92 NSCLC (10 µM unless noted), 76.4%. In addition, the growth in the experiment with NCI-H522 lung was 103%; with A549/ATCC NSCLC (10 µM unless noted) it was 94.1% and 94.4%; in the experiment with 786-0 renal (10 µM unless noted), 64% and 101%; with COLO 205 colon (10 µM unless noted), 98%; in the experiment on DU-145 prostate (10 µM unless noted), 107%; with K-562 leukemia (10 µM unless noted), 89%. Also, the growth was 90.8% and 109% in the experiment with MALME-3M melanoma (10 µM unless noted); 30.7% and 79.2% with MDA-MB-231 breast (10 µM unless noted); 60% and 86.8% with RXF 393 renal (10 µM unless noted); 79.2% and 94.7% with SF-268 CNS (10 µM unless noted); 96.5% and 97.9% with SF-295 CNS (10 µM unless noted); 87.5% and 96.2% with SF-539 CNS (10 µM unless noted). The growth with UACC-257 melanoma is 93.7% and 93.2%; with M14 melanoma (10 µM unless noted) it was 86.6% and 108%.
Consider `CC1(C)CC(=O)NC1=O`, for which the growth in the experiment with NCI-H23 lung (10 µM unless noted) is 96.5%; with NCI-H226 lung (10 µM unless noted) it was 99.6%; with NCI-H322M lung, 94.2%; with HOP-62 NSCLC (10 µM unless noted), 101%; in the experiment on NCI-H460 lung, 108%; in the experiment on HOP-92 NSCLC (10 µM unless noted), 114%. Besides, the growth in the experiment on NCI-H522 lung was 96.8%; in the experiment on A549/ATCC NSCLC (10 µM unless noted), 99.3%; in the experiment on 786-0 renal (10 µM unless noted) it was 97.6%; in the experiment with COLO 205 colon (10 µM unless noted), 113%; in the experiment with DU-145 prostate (10 µM unless noted), 109%; in the experiment on K-562 leukemia (10 µM unless noted), 94.8%. The growth in the experiment with MALME-3M melanoma (10 µM unless noted) is 102%; in the experiment on MDA-MB-231 breast (10 µM unless noted) it was 106%; with RXF 393 renal (10 µM unless noted) it was 97.7%; with SF-268 CNS (10 µM unless noted) it was 100%; in the experiment on SF-295 CNS (10 µM unless noted) it was 108%; in the experiment with SF-539 CNS (10 µM unless noted), 93.5%. The results for the growth in the experiment on UACC-257 melanoma and in the experiment with M14 melanoma (10 µM unless noted) were 101% and 95%, respectively.
